Results with a measured potency or affinity are listed apart.
Target: Beta-adrenergic receptor kinase 1 (Homo sapiens) (UniProt P25098)
Test: aptamer displacement from bead-bound GRK2 – biochemical, cherry pick 1, bead flow cytometry, dose response (AID 504500)
Details: bead-bound biotinylated GRK2, FAM-aptamer displacement; series mostly up to 33 µM; inhibition of aptamer binding: at the top concentration;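 active = compounds whose curve fit is tight, with span above 25% and half-effect concentration below 10 µM; inactive = the rest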

Beta-adrenergic receptor kinase 1 (Homo sapiens), sequence (P25098 whole entry, looked up): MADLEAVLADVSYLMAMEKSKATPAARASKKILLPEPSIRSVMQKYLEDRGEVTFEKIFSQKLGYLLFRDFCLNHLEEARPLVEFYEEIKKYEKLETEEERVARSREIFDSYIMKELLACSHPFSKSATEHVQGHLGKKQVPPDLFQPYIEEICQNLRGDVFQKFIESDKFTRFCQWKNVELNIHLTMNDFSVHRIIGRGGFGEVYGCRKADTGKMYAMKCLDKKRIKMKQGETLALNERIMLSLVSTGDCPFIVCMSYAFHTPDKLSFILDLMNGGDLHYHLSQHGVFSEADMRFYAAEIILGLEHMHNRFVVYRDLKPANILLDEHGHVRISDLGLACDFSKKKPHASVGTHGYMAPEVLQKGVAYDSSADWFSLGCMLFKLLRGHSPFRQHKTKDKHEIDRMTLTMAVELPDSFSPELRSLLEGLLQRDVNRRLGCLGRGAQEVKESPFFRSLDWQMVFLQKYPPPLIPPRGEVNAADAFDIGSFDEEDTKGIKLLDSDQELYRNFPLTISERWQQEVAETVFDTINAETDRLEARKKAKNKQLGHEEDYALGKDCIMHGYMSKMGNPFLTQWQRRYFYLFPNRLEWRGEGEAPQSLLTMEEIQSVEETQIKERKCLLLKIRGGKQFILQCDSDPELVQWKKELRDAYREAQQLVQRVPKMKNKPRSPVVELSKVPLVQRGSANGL

Inhibition of aptamer binding, inactive:
Cc1ccc(OCC(=O)c2c(N)n(C)c(=O)n(C)c2=O)c([N+](=O)[O-])n1 85%, Cc1cc2ccccc2n1CCNC(=O)c1ccccc1 -0.61%, COc1ccc(N2CCN(C(CNS(=O)(=O)c3ccccc3)c3ccccc3)CC2)cc1 (stereo not drawn) 3.82%, CN(C)c1cccc(C(=O)OCc2cc(=O)oc3cc(O)ccc23)c1 -6.6%, Cc1ccc(S(=O)(=O)Cc2ccc(C(=O)O)o2)cc1 -1.3%, COc1ccc(S(=O)(=O)NCC(c2ccc(F)cc2)N2CCN(C)CC2)cc1 (stereo not drawn) -4.14%, C#CCSc1nc2sc3c(c2c(=O)n1C)CCC3 85.1%, Cc1cccc(N2CCN(C(=O)CCS(=O)(=O)c3ccc(Br)cc3)CC2C)c1 (stereo not drawn) 95.7%, Cc1oc(-c2ccc(Cl)cc2)nc1CN1CCCC(C(=O)NCc2cccnc2)C1 (stereo not drawn) -6.31%, CCN1/C(=C/c2ccc3cccc(C)c3[n+]2CC)Sc2ccccc21 44.9%, O=C(CN1CCc2ccccc21)NC(=O)NCc1ccccc1 53.7%, O=C(CCS(=O)(=O)c1ccc(Br)cc1)NCc1ccco1 72.6%, CCOc1ccc(CCNC(=O)CCS(=O)(=O)c2ccc(Br)cc2)cc1OCC 2.77%, COCCNC(=O)C/C(C)=N/NC(=O)C(=O)NC1CCCCC1 2.44%, O=C(CCS(=O)(=O)c1ccc(Br)s1)Nc1ccccc1Br 31.5%, COc1ccc(OC)c(N2C(=O)[C@@H]3C(c4ccccc4Cl)=NO[C@@H]3C2=O)c1 76.3%, CC(=O)Nc1ccc(N(C)C)cc1[N+](=O)[O-] 7.48%, CCN1/C(=C/C(C)=C/c2sc3ccccc3[n+]2CC)Sc2ccccc21 17.1%

Source: PubChem BioAssay AID504500 (NMMLSC, 2011)
